Assay results reported in the supplement of paper PMC11732987, “Enantioselective OTUD7B fragment discovery through chemoproteomics screening and high-throughput optimisation” (Communications Chemistry, 2025).

Assays:
Test in all cases: log2 ratio of Biotin-Ahx-Ub-VS probe labelling (fragment/DMSO); higher = less target engagement (more negative = stronger competition), active = hit call of the paper (q ≤ 0.05, log2 ratio ≤ -1)
Details in all cases: compound concentration: 200 uM; treatment time: 3 h
[1] = molecular target: USP34 (UniProt Q70CQ2)
Procedure, shortened: (§1)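 Average log2 ratios of fragment over vehicle were obtained by unpaired t-test from global-median-normalised Spectronaut label-free quantities. Proteins with ≥2 unique peptides were included. HEK293T lysate (495 µg per sample) was treated in triplicate with fragment at 200 µM or vehicle for 3 h, then with Biotin-Ahx-Ub-VS at 0.5 µM final for 1 h, and labelled DUBs were NeutrAvidin-enriched and run by diaPASEF LC-MS/MS.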

[2] = molecular target: T1, USP36 (UniProt Q9P275)
T1 sequence (whole entry): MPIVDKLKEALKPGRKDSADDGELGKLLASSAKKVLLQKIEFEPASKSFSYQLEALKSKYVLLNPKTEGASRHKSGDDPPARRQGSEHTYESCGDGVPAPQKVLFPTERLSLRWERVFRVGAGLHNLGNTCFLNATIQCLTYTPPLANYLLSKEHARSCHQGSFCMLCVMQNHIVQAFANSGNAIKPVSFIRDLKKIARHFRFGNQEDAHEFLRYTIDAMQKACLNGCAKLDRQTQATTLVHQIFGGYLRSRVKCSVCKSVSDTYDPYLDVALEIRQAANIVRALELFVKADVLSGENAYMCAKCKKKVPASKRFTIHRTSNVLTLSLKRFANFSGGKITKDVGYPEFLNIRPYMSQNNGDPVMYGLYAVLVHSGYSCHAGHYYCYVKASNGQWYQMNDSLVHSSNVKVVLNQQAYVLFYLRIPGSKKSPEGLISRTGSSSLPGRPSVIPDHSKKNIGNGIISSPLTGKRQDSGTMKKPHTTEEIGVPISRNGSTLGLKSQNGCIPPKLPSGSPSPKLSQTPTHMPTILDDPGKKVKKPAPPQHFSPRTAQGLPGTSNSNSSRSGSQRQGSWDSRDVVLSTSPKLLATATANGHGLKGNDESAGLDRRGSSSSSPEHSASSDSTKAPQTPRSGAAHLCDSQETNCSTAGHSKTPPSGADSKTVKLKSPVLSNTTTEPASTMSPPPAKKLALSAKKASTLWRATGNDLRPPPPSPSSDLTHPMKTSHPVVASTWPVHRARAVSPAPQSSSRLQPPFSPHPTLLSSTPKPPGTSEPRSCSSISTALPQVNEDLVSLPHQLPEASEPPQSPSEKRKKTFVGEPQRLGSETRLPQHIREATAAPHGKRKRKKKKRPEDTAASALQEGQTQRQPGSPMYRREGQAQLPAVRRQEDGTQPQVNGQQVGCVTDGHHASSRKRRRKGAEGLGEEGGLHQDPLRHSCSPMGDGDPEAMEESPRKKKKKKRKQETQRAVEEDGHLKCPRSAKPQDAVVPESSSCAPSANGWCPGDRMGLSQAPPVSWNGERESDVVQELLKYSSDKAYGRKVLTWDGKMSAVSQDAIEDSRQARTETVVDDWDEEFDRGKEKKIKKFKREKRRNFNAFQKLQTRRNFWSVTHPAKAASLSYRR
Procedure, shortened: as §1

[3] = molecular target: T2, USP38 (UniProt Q8NB14)
T2 sequence (whole entry): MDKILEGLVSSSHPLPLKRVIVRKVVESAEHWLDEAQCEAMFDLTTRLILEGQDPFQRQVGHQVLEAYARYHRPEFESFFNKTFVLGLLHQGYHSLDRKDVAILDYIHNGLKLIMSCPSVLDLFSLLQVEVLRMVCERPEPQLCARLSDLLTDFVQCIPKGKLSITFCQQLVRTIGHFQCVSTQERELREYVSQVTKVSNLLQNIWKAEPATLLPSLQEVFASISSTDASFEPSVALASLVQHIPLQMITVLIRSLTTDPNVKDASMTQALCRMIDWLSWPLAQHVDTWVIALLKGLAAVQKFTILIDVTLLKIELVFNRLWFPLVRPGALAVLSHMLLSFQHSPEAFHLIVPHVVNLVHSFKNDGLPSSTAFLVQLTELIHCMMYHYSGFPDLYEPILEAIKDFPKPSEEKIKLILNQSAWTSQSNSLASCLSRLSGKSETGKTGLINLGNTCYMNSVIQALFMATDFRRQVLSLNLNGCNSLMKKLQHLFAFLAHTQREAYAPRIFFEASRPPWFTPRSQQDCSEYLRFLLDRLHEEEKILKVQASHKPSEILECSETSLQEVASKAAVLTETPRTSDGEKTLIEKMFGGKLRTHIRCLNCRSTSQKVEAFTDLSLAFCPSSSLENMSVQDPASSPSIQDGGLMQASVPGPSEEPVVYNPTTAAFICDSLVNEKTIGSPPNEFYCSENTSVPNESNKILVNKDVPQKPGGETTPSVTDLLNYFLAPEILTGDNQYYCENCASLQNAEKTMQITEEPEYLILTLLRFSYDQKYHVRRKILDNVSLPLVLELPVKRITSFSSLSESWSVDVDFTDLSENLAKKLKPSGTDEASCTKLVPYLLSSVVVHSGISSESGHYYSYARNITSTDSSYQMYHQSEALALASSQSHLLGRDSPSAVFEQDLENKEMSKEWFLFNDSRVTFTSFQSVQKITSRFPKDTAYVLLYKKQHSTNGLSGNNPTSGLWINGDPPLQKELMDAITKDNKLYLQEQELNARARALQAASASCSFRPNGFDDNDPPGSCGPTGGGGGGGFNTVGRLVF
Procedure, shortened: as §1

[4] = molecular target: T3, USP39 (UniProt Q53GS9)
T3 sequence (whole entry): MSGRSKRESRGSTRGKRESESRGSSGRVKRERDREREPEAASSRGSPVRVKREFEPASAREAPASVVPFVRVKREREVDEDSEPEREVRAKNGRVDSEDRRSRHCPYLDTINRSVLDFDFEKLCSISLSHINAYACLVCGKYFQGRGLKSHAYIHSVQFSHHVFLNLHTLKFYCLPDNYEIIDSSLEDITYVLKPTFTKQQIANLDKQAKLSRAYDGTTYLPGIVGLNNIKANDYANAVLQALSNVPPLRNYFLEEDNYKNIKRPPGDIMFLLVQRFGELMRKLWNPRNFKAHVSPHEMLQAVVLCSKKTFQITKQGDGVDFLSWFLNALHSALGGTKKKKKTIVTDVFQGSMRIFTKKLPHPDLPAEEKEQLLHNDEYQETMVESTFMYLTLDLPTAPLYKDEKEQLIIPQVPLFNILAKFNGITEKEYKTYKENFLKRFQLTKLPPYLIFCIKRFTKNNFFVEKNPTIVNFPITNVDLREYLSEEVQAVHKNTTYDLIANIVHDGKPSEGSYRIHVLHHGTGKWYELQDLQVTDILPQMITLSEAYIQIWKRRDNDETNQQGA
Procedure, shortened: as §1

[5] = molecular target: T4, USP4 (UniProt Q13107)
T4 sequence (whole entry): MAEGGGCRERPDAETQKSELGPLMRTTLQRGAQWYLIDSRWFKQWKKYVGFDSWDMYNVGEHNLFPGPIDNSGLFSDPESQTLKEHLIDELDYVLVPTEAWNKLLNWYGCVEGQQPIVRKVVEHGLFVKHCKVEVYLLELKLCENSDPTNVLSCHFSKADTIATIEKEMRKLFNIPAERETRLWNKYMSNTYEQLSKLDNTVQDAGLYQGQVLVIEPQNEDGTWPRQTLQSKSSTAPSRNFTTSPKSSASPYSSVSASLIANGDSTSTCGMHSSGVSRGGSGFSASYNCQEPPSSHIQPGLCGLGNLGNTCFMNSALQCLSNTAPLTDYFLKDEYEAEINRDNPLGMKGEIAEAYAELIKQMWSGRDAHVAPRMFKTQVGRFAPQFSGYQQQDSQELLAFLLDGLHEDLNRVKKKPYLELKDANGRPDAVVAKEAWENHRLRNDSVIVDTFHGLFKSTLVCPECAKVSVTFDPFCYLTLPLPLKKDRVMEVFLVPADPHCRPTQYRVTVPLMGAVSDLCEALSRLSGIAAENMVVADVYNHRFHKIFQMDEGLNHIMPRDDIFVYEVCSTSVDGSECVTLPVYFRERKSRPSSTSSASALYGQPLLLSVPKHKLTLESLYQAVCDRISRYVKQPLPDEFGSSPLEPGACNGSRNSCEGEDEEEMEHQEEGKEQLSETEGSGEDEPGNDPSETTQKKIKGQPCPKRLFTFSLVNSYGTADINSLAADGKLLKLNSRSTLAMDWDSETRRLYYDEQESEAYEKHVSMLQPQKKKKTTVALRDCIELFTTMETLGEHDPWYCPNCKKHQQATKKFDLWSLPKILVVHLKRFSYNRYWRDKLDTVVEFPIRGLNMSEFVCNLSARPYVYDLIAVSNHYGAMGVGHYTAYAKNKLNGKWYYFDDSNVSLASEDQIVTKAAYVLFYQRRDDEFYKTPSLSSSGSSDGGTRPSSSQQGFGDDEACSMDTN
Procedure, shortened: as §1

Measured: log2 ratio of Biotin-Ahx-Ub-VS probe labelling

USP34, sequence (Q70CQ2 whole entry, the tested form may be a part): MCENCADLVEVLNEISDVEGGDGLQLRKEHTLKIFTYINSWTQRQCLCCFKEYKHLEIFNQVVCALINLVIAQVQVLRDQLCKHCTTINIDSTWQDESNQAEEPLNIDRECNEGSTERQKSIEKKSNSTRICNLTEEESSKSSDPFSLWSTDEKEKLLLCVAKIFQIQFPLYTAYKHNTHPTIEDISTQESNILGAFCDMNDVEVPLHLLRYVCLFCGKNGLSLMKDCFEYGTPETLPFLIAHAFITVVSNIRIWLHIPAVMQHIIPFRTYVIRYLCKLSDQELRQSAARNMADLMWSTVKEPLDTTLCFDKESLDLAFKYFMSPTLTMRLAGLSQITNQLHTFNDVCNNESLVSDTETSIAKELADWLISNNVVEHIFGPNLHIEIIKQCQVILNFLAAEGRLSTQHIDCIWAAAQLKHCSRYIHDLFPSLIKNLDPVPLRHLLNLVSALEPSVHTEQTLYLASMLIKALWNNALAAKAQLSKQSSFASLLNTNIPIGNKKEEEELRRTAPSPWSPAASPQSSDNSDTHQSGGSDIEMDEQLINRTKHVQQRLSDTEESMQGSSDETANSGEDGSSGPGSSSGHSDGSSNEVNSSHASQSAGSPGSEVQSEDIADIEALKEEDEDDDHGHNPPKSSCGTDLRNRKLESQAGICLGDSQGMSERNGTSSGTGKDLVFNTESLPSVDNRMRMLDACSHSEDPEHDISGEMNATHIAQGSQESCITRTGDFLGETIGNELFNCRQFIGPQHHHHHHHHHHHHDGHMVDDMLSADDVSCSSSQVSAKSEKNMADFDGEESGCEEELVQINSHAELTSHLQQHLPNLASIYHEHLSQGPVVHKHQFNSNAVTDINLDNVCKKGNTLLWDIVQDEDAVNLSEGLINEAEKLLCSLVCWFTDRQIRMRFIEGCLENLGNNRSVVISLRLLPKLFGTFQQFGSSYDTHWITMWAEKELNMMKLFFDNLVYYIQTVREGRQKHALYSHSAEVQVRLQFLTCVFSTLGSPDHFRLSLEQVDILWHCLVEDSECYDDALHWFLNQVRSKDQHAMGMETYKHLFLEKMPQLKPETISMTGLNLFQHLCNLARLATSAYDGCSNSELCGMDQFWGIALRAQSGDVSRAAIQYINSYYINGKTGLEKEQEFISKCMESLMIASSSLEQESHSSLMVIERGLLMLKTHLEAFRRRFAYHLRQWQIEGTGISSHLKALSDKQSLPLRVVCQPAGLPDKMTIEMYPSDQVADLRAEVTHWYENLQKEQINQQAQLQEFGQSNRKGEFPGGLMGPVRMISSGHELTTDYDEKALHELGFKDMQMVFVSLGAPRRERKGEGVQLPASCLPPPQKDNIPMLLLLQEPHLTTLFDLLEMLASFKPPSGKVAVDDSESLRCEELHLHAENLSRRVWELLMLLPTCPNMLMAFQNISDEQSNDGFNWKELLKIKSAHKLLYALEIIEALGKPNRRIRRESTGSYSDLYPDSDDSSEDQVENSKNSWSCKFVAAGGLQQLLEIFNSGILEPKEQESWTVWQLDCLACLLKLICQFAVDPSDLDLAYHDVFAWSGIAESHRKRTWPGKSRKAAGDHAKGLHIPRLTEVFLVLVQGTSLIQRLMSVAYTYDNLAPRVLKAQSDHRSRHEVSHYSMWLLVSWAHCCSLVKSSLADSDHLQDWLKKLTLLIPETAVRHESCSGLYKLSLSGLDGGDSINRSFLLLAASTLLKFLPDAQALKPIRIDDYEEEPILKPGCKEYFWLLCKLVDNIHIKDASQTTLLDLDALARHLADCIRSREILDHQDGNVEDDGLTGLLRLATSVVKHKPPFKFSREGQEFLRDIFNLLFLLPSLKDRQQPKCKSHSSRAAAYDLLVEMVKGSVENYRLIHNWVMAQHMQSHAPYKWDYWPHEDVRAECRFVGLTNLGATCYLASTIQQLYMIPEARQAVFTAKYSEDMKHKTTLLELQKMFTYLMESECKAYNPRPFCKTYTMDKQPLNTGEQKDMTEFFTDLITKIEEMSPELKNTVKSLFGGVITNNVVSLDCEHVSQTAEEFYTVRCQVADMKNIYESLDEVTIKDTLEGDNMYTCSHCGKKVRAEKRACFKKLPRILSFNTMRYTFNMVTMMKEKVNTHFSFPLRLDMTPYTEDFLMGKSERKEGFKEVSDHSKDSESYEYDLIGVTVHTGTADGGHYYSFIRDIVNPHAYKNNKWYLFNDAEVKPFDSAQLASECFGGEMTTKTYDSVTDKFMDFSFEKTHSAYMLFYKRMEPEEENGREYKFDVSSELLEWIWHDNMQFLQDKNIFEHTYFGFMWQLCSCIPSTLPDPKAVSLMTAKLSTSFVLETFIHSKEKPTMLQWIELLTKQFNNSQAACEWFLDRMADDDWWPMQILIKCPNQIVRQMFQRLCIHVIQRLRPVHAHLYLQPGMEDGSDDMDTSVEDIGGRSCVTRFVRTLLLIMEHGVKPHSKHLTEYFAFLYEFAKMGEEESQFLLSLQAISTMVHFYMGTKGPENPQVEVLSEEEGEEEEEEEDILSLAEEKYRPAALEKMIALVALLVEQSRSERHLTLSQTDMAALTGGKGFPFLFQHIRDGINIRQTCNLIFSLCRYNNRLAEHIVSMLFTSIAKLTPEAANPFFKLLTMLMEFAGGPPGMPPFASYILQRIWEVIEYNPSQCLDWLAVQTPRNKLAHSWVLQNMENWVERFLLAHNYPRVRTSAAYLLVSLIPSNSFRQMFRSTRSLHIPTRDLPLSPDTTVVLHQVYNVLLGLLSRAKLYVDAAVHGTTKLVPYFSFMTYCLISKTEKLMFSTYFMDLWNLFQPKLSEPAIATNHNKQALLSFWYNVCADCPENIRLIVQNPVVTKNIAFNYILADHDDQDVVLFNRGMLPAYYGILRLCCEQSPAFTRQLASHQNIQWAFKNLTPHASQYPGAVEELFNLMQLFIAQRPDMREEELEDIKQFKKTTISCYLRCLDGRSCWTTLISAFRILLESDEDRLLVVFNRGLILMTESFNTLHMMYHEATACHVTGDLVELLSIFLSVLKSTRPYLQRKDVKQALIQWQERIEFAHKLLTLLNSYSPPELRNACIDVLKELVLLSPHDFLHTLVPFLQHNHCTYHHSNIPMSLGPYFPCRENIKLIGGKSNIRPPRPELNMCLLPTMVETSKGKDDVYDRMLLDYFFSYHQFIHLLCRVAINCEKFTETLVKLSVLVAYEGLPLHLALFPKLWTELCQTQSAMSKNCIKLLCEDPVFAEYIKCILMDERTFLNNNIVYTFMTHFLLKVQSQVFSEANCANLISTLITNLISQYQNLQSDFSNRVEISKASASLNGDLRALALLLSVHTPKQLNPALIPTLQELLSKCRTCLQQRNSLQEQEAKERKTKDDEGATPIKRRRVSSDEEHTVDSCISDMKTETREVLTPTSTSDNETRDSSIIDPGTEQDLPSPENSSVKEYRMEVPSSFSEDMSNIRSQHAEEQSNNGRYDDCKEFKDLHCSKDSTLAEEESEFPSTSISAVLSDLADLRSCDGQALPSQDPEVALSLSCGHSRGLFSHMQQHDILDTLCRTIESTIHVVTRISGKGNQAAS

Cl.O=C(CCl)N1CCn2cncc2C1
inactive: [1] -0.401 | [2] -0.24 | [3] -0.142 | [4] -0.167 | [5] -0.285
